# “And” between values parts separate entries of the source, which are not always exact repeats. Equal values may be shown once. Results filed as inconclusive are left out. A structure can be active in one record and inactive in another. The source made the active and inactive calls. Rule for the calls: active = hit-call score of the fitted dose curve at least 0.9, where 1 is the maximum; inconclusive = response in the unintended direction; inactive = score below 0.9.
# Experiments:
# [1] = target: human Matrix Metalloproteinase-3 (MMP3), MMP3 (gene 4314) (UniProt P08254); test: NVS_ENZ_hMMP3: NovaScreen (NVS) Enzymatic Assay for human Matrix Metalloproteinase-3 (MMP3) (AID 2283185)
# Summary of the method: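 Fluorescent substrate turnover by recombinant MMP3 read after 1 h, signal loss scored against DMSO. Compounds first run in duplicate at 25 uM single dose, then actives confirmed by concentration series.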
# [2] = target: human LYN Proto-Oncogene, Src family Tyrosine Kinase (LynA), LYN (gene 4067) (UniProt P07948); test: NVS_ENZ_hLynA: NovaScreen (NVS) Enzymatic Assay for human LYN Proto-Oncogene, Src family Tyrosine Kinase (LynA) (AID 2283173)
# Procedure: NVS_ENZ_hLynA is a biochemical, single-readout assay that uses extracted gene-proteins in a cell-free assay. Measurements were taken 1 hour after chemical dosing in a 384-well plate.NVS_ENZ_hLynA is one of one assay component(s) measured or calculated from the NVS_ENZ_hLynA assay. It is designed to make measurements of enzyme activity, a form of enzyme reporter, as detected with fluorescence intensity signals by Fluorescence and electrophoretic mobility shift technology.Data from the assay component NVS_ENZ_hLynA was analyzed into 1 assay endpoint. This assay endpoint, NVS_ENZ_hLynA, was analyzed in the positive analysis fitting direction relative to DMSO as the negative control and baseline of activity. Using a type of enzyme reporter, loss-of-signal activity can be used to understand changes in the enzymatic activity as they relate to the gene LYN. Furthermore, this assay endpoint can be referred to as a primary readout, because this assay has produced multiple assay endpoints where this one serves a enzymatic activity function. To generalize the intended target to other relatable targets, this assay endpoint is annotated to the kinase intended target family, where the subfamily is non-receptor tyrosine kinase.
# Binding assays used specific radioligands (tritiated, iodinated) with non-radioactive competitive displacement ligands in agonist or antagonist protocols (as indicated) and various reference compounds and inhibitors to titrate specific binding to receptors and transporters. Most enzyme assays (CYPs, kinases, phosphatases, proteases, HDACs) used recombinant protein and specific substrates (fluorescence mostly, some colorimetric and radioactive) and inhibitors, followed by a biochemical separation of substrate and product. All assays for the biochemical HTS were initially run in duplicate at a single concentration (10 uM for CYP450 assays and 25 uM for all others). […]
# [3] = target: human Mitogen- and Stress-activated Protein Kinase-1 (Msk1), RPS6KA5 (gene 9252) (UniProt O75582); test: NVS_ENZ_hMsk1: NovaScreen (NVS) Enzymatic Assay for human Mitogen- and Stress-activated Protein Kinase-1 (Msk1) (AID 2283187)
# Summary of the method: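 Chemicals first run in duplicate at 25 uM, with actives followed up in singleton concentration series to 50 uM maximum. Enzyme activity came from substrate/product mobility-shift separation with fluorescence detection after 1 h incubation of the recombinant protein.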
# [4] = target: Collagenase 3 (Homo sapiens) (UniProt P45452); test: NVS_ENZ_hMMP13: NovaScreen (NVS) Enzymatic Assay for human Matrix Metalloproteinase-13 (MMP13) (AID 2283182)
# Procedure: NVS_ENZ_hMMP13 is a biochemical, single-readout assay that uses extracted gene-proteins in a cell-free assay. Measurements were taken 1 hour after chemical dosing in a 96-well plate.NVS_ENZ_hMMP13 is one of one assay component(s) measured or calculated from the NVS_ENZ_hMMP13 assay. It is designed to make measurements of enzyme activity, a form of enzyme reporter, as detected with fluorescence intensity signals by Fluorescence technology.Data from the assay component NVS_ENZ_hMMP13 was analyzed into 1 assay endpoint. This assay endpoint, NVS_ENZ_hMMP13, was analyzed in the positive analysis fitting direction relative to DMSO as the negative control and baseline of activity. Using a type of enzyme reporter, loss-of-signal activity can be used to understand changes in the enzymatic activity as they relate to the gene MMP13. Furthermore, this assay endpoint can be referred to as a primary readout, because this assay has produced multiple assay endpoints where this one serves a enzymatic activity function. To generalize the intended target to other relatable targets, this assay endpoint is annotated to the protease intended target family, where the subfamily is matrix metalloproteinase.
# Binding assays used specific radioligands (tritiated, iodinated) with non-radioactive competitive displacement ligands in agonist or antagonist protocols (as indicated) and various reference compounds and inhibitors to titrate specific binding to receptors and transporters. Most enzyme assays (CYPs, kinases, phosphatases, proteases, HDACs) used recombinant protein and specific substrates (fluorescence mostly, some colorimetric and radioactive) and inhibitors, followed by a biochemical separation of substrate and product. All assays for the biochemical HTS were initially run in duplicate at a single concentration (10 uM for CYP450 assays and 25 uM for all others). Assay-chemical combinations meeting a pre-defined threshold (e.g., 30% inhibition and other criteria defined below) were then run in singleton concentration-response format with maximum concentration of 20 uM for CYPs and 50 uM for all others. Each assay was run with positive and negative controls, and concurrent controls on every plate. The follow-up (secondary) screen tested active chemical-pairs in concentration series, as well as a few additional assays not tested in the primary screen, some selected negative inactives, and several cases re-run in the concentration series for confirmatory purposes.
# [5] = target: human Matrix Metalloproteinase-7 (MMP7), MMP7 (gene 4316) (UniProt P09237); test: NVS_ENZ_hMMP7: NovaScreen (NVS) Enzymatic Assay for human Matrix Metalloproteinase-7 (MMP7) (AID 2283183)
# Summary of the method: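 Compounds first tested at 25 uM in duplicate, then at up to 50 uM in concentration series if active. Protease activity measured by fluorescence intensity 1 h after dosing, with fitting relative to DMSO.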
# [6] = target: human c-Jun N-terminal Kinases (JNK2), MAPK9 (gene 5601) (UniProt P45984); test: NVS_ENZ_hJNK2: NovaScreen (NVS) Enzymatic Assay for human c-Jun N-terminal Kinases (JNK2) (AID 2283171)
# Summary of the method: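 Chemicals first tested in duplicate at 25 uM, then in singleton concentration series up to 50 uM, against extracted JNK2 enzyme. Activity loss read by fluorescence with mobility-shift separation 1 h post-dose; DMSO baseline.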
# [7] = target: Mitogen-activated protein kinase 3 (Homo sapiens) (UniProt P27361); test: NVS_ENZ_hMAPK3: NovaScreen (NVS) Enzymatic Assay for human Mitogen-Activated Protein Kinase 3 (MAPK 3) (AID 2283177)
# Summary of the method: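 Chemicals were first tested in duplicate at 25 uM, with hits re-run as concentration series (max 50 uM). Recombinant enzyme activity, measured 1 h post-dose in a cell-free format, was read by fluorescence/mobility shift relative to DMSO.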
# [8] = target: human MAP Kinase-Activated Protein Kinase 2 (MAPKAPK2), MAPKAPK2 (gene 9261) (UniProt P49137); test: NVS_ENZ_hMAPKAPK2: NovaScreen (NVS) Enzymatic Assay for human MAP Kinase-Activated Protein Kinase 2 (MAPKAPK2) (AID 2283178)
# Summary of the method: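 Chemicals screened in duplicate at 25 uM, then to 50 uM top concentration in concentration-response, against recombinant human MAPKAPK2; substrate conversion read 1 hr post-dosing by fluorescence after electrophoretic mobility-shift separation, loss-of-signal relative to DMSO.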
# [9] = target: human Matrix Metalloproteinase-2 (MMP2), MMP2 (gene 4313) (UniProt P08253); test: NVS_ENZ_hMMP2: NovaScreen (NVS) Enzymatic Assay for human Matrix Metalloproteinase-2 (MMP2) (AID 2283184)
# Summary of the method: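 Compounds first screened in duplicate at a single 25 uM, with actives followed up in concentration series. Recombinant human MMP2 cleaves a fluorogenic substrate; fluorescence taken at 1 h, inhibition fitted relative to DMSO.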
# [10] = target: human Matrix Metalloproteinase-9 (MMP9), MMP9 (gene 4318) (UniProt P14780); test: NVS_ENZ_hMMP9: NovaScreen (NVS) Enzymatic Assay for human Matrix Metalloproteinase-9 (MMP9) (AID 2283190);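 note: cell-free recombinant MMP9 protease activity read by fluorescent substrate signal; active means inhibition seen as loss of fluorescence signal versus DMSO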
# Summary of the method: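 Screening concentration 25 uM, duplicate wells, then dose series for confirmation. Cell-free enzymatic reaction measured by fluorescence intensity 1 h post-dosing; decreased signal versus DMSO taken as activity.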
# Mitogen-activated protein kinase 3 (Homo sapiens), sequence (P27361 whole entry, looked up): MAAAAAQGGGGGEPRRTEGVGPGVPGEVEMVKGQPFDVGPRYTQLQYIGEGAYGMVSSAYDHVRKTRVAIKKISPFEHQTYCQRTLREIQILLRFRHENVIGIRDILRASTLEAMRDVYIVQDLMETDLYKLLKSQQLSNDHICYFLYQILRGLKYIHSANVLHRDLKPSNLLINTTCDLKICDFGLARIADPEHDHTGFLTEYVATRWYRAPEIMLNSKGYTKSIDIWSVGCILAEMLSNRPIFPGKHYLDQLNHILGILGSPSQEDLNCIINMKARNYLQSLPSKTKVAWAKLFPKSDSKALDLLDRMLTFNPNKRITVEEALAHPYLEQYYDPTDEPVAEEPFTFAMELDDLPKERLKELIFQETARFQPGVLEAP
# human Matrix Metalloproteinase-7 (MMP7), MMP7 (gene 4316), sequence (P09237 whole entry, looked up): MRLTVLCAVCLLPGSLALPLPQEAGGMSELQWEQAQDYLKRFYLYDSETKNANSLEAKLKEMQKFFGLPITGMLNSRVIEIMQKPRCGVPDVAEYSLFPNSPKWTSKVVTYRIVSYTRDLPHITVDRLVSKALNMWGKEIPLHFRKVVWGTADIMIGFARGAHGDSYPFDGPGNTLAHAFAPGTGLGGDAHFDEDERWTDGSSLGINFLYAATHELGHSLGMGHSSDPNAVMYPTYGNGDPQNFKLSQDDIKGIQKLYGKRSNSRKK
# human MAP Kinase-Activated Protein Kinase 2 (MAPKAPK2), MAPKAPK2 (gene 9261), sequence (P49137 whole entry, looked up): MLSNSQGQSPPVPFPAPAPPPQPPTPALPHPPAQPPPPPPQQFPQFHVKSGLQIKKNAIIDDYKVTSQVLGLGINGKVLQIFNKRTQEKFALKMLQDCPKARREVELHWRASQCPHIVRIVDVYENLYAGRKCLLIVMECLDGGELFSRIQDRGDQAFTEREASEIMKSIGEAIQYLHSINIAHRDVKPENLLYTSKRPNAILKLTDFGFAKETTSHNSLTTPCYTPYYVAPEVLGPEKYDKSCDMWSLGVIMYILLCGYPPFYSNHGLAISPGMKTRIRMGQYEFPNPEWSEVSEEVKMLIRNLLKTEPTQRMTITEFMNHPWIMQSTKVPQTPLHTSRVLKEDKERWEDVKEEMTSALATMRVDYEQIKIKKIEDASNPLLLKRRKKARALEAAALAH
# human Mitogen- and Stress-activated Protein Kinase-1 (Msk1), RPS6KA5 (gene 9252), sequence (O75582 whole entry, looked up): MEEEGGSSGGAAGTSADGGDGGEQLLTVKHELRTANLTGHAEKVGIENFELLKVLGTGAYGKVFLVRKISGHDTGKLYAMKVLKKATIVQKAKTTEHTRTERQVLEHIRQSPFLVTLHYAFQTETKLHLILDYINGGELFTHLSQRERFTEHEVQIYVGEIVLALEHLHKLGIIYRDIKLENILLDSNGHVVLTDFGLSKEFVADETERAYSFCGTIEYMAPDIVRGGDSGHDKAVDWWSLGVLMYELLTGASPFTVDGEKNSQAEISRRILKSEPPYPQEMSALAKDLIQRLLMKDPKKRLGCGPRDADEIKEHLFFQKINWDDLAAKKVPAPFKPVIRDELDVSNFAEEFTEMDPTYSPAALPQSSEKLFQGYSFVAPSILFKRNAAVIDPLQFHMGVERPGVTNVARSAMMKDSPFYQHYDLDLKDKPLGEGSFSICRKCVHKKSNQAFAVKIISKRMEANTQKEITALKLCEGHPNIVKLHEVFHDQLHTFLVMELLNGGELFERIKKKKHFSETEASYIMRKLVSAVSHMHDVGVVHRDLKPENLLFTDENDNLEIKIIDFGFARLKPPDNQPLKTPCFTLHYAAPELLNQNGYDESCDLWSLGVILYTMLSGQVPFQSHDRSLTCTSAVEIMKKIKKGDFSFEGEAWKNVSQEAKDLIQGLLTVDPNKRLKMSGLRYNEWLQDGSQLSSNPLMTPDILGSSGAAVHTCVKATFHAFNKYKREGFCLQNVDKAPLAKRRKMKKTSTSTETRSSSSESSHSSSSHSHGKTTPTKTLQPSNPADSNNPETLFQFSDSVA
# human Matrix Metalloproteinase-3 (MMP3), MMP3 (gene 4314), sequence (P08254 whole entry, looked up): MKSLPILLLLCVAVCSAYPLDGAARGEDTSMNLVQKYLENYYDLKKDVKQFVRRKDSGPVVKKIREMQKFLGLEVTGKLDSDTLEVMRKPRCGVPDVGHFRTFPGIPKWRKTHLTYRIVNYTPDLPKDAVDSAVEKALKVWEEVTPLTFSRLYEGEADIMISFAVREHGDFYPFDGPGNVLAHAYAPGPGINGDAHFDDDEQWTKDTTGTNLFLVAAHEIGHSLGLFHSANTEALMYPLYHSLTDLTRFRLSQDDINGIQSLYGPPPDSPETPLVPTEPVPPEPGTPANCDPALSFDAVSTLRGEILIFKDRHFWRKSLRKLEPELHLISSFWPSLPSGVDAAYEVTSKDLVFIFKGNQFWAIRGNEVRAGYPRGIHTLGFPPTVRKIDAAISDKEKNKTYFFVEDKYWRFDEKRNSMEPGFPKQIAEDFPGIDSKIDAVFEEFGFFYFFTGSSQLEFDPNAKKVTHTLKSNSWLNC
# human LYN Proto-Oncogene, Src family Tyrosine Kinase (LynA), LYN (gene 4067), sequence (P07948 whole entry, looked up): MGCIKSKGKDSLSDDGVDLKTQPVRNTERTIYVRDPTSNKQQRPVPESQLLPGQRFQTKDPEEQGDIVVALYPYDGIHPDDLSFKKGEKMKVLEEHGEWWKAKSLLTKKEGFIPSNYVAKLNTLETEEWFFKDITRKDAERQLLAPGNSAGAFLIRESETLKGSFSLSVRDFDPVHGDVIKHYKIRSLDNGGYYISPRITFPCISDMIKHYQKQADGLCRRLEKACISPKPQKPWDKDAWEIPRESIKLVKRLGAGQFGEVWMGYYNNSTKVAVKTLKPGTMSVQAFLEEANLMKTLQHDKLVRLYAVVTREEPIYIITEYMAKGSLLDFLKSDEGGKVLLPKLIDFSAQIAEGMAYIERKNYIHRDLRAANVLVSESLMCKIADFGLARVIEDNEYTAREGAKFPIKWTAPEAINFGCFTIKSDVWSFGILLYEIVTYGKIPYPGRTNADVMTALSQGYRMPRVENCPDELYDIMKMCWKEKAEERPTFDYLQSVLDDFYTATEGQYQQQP
# human c-Jun N-terminal Kinases (JNK2), MAPK9 (gene 5601), sequence (P45984 whole entry, looked up): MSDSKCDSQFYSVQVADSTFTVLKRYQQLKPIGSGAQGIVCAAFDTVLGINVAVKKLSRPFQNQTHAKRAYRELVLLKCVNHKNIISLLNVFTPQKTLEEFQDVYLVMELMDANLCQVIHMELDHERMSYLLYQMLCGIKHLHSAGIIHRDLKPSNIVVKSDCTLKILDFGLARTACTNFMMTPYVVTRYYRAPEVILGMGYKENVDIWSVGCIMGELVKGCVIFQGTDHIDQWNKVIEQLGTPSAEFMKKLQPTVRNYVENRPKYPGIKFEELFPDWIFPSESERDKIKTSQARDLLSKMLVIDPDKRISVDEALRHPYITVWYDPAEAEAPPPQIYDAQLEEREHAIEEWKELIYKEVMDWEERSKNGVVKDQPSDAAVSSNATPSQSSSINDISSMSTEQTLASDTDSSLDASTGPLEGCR
# human Matrix Metalloproteinase-9 (MMP9), MMP9 (gene 4318), sequence (P14780 whole entry, looked up): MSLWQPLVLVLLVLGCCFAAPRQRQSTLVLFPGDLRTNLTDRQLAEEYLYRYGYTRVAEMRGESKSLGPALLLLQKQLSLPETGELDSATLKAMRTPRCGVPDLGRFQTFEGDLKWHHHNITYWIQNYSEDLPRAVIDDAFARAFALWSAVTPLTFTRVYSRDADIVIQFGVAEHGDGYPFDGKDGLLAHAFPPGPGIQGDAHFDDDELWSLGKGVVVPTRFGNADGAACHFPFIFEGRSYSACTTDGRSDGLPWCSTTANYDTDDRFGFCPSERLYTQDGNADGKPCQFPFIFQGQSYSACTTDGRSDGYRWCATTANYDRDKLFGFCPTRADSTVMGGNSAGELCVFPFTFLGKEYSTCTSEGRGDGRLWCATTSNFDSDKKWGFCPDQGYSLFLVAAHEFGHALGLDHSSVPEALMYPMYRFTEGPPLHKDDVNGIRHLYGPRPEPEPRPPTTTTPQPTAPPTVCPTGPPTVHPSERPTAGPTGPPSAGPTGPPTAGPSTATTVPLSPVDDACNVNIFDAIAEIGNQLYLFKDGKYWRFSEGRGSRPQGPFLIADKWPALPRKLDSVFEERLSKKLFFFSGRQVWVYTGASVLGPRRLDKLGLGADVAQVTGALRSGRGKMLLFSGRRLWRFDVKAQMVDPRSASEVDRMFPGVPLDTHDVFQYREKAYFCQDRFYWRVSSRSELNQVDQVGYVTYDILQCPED
# human Matrix Metalloproteinase-2 (MMP2), MMP2 (gene 4313), sequence (P08253 whole entry, looked up): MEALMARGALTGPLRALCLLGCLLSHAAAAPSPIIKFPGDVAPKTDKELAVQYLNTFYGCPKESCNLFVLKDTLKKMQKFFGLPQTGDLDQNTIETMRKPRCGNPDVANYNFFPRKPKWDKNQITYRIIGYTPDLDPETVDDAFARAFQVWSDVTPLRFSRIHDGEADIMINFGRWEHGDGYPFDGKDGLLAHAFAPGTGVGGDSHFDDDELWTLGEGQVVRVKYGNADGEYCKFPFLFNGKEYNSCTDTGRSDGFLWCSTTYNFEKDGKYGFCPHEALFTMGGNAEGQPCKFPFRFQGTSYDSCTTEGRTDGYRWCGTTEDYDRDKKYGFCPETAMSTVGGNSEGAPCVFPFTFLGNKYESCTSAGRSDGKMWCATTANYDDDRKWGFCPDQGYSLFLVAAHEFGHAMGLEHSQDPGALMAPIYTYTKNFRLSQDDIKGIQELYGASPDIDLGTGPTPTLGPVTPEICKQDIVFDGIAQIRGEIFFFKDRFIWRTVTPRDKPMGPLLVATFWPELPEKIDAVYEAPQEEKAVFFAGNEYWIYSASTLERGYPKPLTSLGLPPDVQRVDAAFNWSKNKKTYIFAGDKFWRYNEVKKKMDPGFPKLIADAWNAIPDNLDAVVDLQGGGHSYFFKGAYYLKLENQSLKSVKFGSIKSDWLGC
compound,measurement,setting,value
CCCOC(=O)NCCCN(C)C,outcome,[1],inactive
O=C(c1ccc(O)cc1O)c1ccc(O)cc1O,outcome,[2],inactive
same,AC50,[3],24.1 µM (active)
CCOC(=O)[C@H](C)Oc1ccc(Oc2nc3ccc(Cl)cc3o2)cc1,outcome,[4],inactive
CCOC(=O)NCCOc1ccc(Oc2ccccc2)cc1,outcome,[5],inactive
COC(=O)c1ccccc1C(=O)O,outcome,[2],inactive
S=C(S)NCCNC(=S)S.[Mn+2].[S-]C([S-])=NCCN=C([S-])[S-].[Zn+2],outcome,[6],inactive
same,AC50,[7],6.76 µM (active) and 25 µM (active)
same,AC50,[8],408 nM (active) and 399 nM (active)
same,AC50,[4],16.2 µM (active)
same,outcome,[4],inactive
same,AC50,[5],3.74 µM (active)
same,AC50,[1],10.8 µM (active)
same,AC50,[3],1.45 µM (active) and 9.58 µM (active)
N#CSCSc1nc2ccccc2s1,outcome,[2],inactive
same,outcome,[8],inactive
O=C(O)C1(C(=O)Nc2ccc(Cl)cc2Cl)CC1,AC50,[6],25 µM (active)
same,outcome,[8],inactive
same,AC50,[9],8.27 µM (active)
same,outcome,[1],inactive
same,outcome,[3],inactive
S=C([S-])NCCNC(=S)[S-].[Mn+2],AC50,[7],10 µM (active)
same,AC50,[8],468 nM (active)
same,AC50,[4],6.6 µM (active)
same,outcome,[5],inactive
same,AC50,[3],2.09 µM (active)
same,outcome,[10],inactive
CCCCOC(=O)[C@@H](C)Oc1ccc(Oc2ccc(C(F)(F)F)cn2)cc1,outcome,[5],inactive
same,outcome,[1],inactive
CN(C)C(=O)Nc1ccc(Cl)c(Cl)c1,outcome,[1],inactive

# Reference: PubChem BioAssay (EPA / NIEHS)
